Results published in the supplement of paper PMC3334620.
In all, about 33,000 sequences were measured (“E-score (-0.5 to 0.5)”: median about -0.054, highest 2% from about 0.35 on). This excerpt belongs to a sample that is enriched for the highest values.

target: T1, Stb5 (UniProt P38699); assay: PBM E-score (8-mer binding enrichment) (E-score (-0.5 to 0.5)); higher = stronger / more preferred TF binding; conditions: protein concentration: 200 nM; construct: GST-full length
T1 sequence: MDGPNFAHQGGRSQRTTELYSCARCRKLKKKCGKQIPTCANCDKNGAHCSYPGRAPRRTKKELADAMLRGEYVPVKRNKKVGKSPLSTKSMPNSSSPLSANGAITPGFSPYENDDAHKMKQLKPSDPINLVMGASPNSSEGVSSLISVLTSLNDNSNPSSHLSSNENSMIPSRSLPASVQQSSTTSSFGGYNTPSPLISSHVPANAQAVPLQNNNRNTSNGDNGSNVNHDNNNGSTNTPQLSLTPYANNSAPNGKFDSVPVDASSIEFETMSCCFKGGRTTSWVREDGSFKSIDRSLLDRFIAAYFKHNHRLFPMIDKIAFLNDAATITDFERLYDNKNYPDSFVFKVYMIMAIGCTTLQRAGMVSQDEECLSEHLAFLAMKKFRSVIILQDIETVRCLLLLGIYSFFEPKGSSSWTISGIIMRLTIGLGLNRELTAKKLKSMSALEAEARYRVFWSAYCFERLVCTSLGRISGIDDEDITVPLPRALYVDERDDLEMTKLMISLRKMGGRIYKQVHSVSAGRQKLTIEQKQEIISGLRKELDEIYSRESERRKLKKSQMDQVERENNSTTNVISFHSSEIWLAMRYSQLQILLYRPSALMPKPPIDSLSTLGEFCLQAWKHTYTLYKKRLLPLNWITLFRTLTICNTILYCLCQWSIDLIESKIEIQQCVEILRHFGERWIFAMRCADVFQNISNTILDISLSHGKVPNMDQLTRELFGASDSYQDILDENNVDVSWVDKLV
Outline: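 Each ungapped eight-base word and its reverse complement, pooled, received an E-score from the Universal PBM Analysis Suite. Underlying scans, normalised with masliner, recorded fluorescent anti-GST bound to GST-tagged yeast transcription factors. These were applied at about 100-200 nM to universal all-10-mer Agilent arrays double-stranded by primer extension.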

| Sequence | PBM E-score |
| --- | --- |
| CTTATCAA | -0.125 |
| AATCCCGG | 0.352 |
| ACCCCCGA | 0.371 |
| AACCGCTC | 0.119 |
| CTATTCCC | 0.136 |
| GATGATAA | 0.0422 |
| AAGCCGCC | 0.245 |
| ATTATCTA | -0.0957 |
| CGAAGAGA | -0.138 |
| AAAAAGTC | 0.175 |
| GAAGGGGC | -0.11 |
| GCCATACA | -0.138 |
| AAGCCTCT | -0.318 |
| CACGCCGG | 0.268 |
| AAAGACCC | 0.0704 |
| ACGGGCCG | 0.194 |
| AAAGTCCA | -0.136 |
| CCTAACCC | 0.0781 |
| ACACCGAT | 0.447 |
| AAGGCCCA | -0.17 |
| AGGTCCGG | 0.382 |
| AGCGGCGA | 0.317 |

| Sequence | PBM E-score |
| --- | --- |
| ACCACCAT | -0.138 |
| GGGCTAAC | -0.0393 |
| CAGCGCCG | 0.299 |
| CATACTGC | -0.045 |
| AAACGCCA | -0.046 |
| TGTGATAA | -0.171 |
| CGGATTTA | 0.452 |
| ATACCTAG | -0.233 |
| CCCCGCTC | 0.371 |
| CCGACCCA | 0.369 |
| CAATGGCA | 0.022 |
| GGGTAATA | 0.143 |
| CACGCCTG | -0.158 |
| CACAAAAG | 0.0345 |
| GGAATAAC | 0.177 |
| CGCTTGGA | -0.0324 |
| CCCCGGGC | 0.265 |
| CAAGCGGG | 0.273 |
| GAGCGGCC | 0.293 |
| CCGCCGGA | 0.309 |
| TGGTTTAA | -0.231 |
| AGTCCGAA | 0.299 |

| Sequence | PBM E-score |
| --- | --- |
| AGACCCGG | 0.341 |
| AAACTCCG | 0.463 |
| GGTGATAA | 0.415 |
| GTTAGAAC | 0.0768 |
| AGGAATAT | -0.0199 |
| CATGAACA | -0.0519 |
| AACCGTTC | 0.128 |
| CCCACCGA | 0.118 |
| GGCAGTAC | 0.0214 |
| ATACCTCG | -0.173 |
| CGCTCCGC | 0.164 |
| GGCACTGA | 0.00323 |
| GAATCTCA | -0.131 |
| CCCGATGA | 0.226 |
| AAATCGCG | -0.0128 |
| CTCCGTCA | 0.297 |
| ATGGCTTA | -0.119 |
| ACGACCCA | -0.191 |
| CCCCGGTA | 0.298 |
| CAGCGGAC | 0.332 |
| ACATTAGA | -0.214 |
| ACAAGTGT | -0.136 |

| Sequence | PBM E-score |
| --- | --- |
| ACTACCGC | 0.329 |
| GCGGTGCA | 0.259 |
| ATTGCCGG | 0.408 |
| AAAGCCCC | 0.246 |
| CAAGTCCG | 0.356 |
| ACCCCAGC | -0.0864 |
| GGAACAGA | -0.104 |
| AGCACCCG | 0.153 |
| ATCCTATA | -0.0861 |
| ACGCCGGA | 0.343 |
| AACGCCTT | -0.00961 |
| CACCGGTC | 0.337 |
| CATACCGC | 0.307 |
| AAGACCAT | -0.18 |
| CGGATGTA | 0.381 |
| CTTTTATC | 0.161 |
| AGCCCGCG | 0.334 |
| ATAAAGAG | -0.0867 |
| AAAAGCCG | 0.38 |
| AAGCACCG | 0.457 |
